Bioassay records from PubChem.
This is a sample that favours compounds with a hit; in the whole collection about 3.5% have one here.
Sm TGR inh: qHTS Assay for the Inhibitors of Schistosoma Mansoni Peroxiredoxins. Schistosoma mansoni thioredoxin glutathione reductase (TGR), Q962Y6. purified TGR, DTNB reduction, TNB absorbance 405 nm. Potency, µM (titrated, usually from 114 µM), without a hit: top-dose activity change, negative = inhibition, actives largely listed as inhibitors. 360,000 tested, 3% active. AID 485364, 2010; also: % is scaled to controls: 0 for no effect and ±100 for the full control effect; nearly all actives have a fitted effect of over 60% in size
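First, TGR (20 nM dispensed) and NADPH were mixed with compound. Second, a 15 min room-temperature incubation followed. Third, further NADPH and then DTNB were added to start the reaction. Finally, TNB absorbance was monitored kinetically.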
LmPK inhibitor: qHTS Assay for Inhibitors of Leishmania Mexicana Pyruvate Kinase (LmPK). Q27686. purified LmPK, Kinase-Glo ATP luminescence, 1 h. Potency, µM (series often up to 57.5 µM), for the others: at the highest dose activity change, negative = inhibition, hits mostly inhibitors. 290,000 tested, 0.37% active. AID 1721, 2009; also: % is scaled to controls: 0 for no effect and ±100 for the full control effect
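Screened at intermediate enzyme activity to detect both inhibitors and activators: LmPK at 0.1 nM, with a 0.5 nM enzyme column as activation reference. PEP 0.5 mM, ADP 0.1 mM; ATP detected by luminescence after 1 h.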
RE007 growth inh: qHTS Assay for Inhibitors of the HIV-1 protein Vpr | S. pombe RE007 Vpr strain, BacTiter-Glo ATP luminescence, 24 h | 360,000 tested, 0.21% active | Potency, µM (highest dose often 92.2 µM), without a hit: top-dose activity change, negative = less growth, hits mostly inhibitors; active = well fitted falling curve with a large enough effect; inconclusive = small, poorly fitted or top-dose-only effect; inactive = no such curve, though single readings can be large or run the other way; also: % is scaled to controls: 0 for no effect and ±100 for the full control effect; nearly all actives have a fitted effect of over 50% in size
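Fission yeast RE007 carrying one integrated HIV-1 vpr copy, seeded at OD 0.01 in PMG+AL medium with 23 nL pinned compound. Grown 24 h at 30 degrees; viability read by BacTiter-Glo luminescence after 5 min.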
NS1 function inh: qHTS Assay for Inhibitors of Influenza NS1 Protein Function. Potency, µM (top dose mostly 46.1 µM), without a hit: top-dose activity, positive = more growth. AID 2326, 2010. 270,000 tested, 0.4% active; calls by dose curve; also: actives are rising curves; nearly all actives have a fitted effect of over 50% in size
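Growth recovery, yeast-based: influenza A NS1 expressed in S. cerevisiae causes slow growth, and suppressors are detected by OD600. The parent strain without NS1 is used as positive control.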
TbPYK inhibitor: qHTS of Trypanosoma Brucei Inhibitors | TbPYK enzyme, Kinase-Glo Plus ATP luminescence, 45 min | Potency, µM (highest dose often 76.8 µM), for inactives: top-dose activity, negative = inhibition, usual class: inhibitors | 410,000 tested, 0.12% active; also: % is scaled to controls: 0 for no effect and ±100 for the full control effect; nearly all actives have a fitted effect of over 50% in size
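Screened from lowest to highest concentration, compounds were pinned into TbPYK/substrate mixtures, and ADP (130 uM final) was added. Plates sat at room temperature for 45 min prior to Kinase-Glo Plus detection by luminescence.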
FBPA Giardia inh: qHTS Assay for Inhibitors of Fructose-1,6-bisphosphate Aldolase from Giardia Lamblia. A8B2U2. purified Giardia FBPA. Potency, µM (doses to about 59.6 µM), inactives show at the top dose activity, negative = inhibition, hits mostly inhibitors. 290,000 tested, 0.71% active. AID 2451, 2010; also: % is scaled to controls: 0 for no effect and ±100 for the full control effect; nearly all actives have a fitted effect of over 55% in size
Target sequence (A8B2U2 whole entry, looked up): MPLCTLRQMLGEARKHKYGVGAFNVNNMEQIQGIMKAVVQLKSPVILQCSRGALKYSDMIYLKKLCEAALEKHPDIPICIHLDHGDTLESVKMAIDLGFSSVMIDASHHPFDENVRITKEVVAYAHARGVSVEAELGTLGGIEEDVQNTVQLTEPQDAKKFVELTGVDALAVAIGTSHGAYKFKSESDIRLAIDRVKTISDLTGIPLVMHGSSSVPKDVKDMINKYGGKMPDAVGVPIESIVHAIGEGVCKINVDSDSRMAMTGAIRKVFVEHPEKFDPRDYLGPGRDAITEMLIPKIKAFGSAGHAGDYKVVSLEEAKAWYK
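40 nM FBPA preincubated 10 min at RT with compound (up to 57.5 uM final), then substrate plus GAPDH/TPI/NAD/arsenate coupling and diaphorase/resazurin added. Fluorescence read after 20 min at RT, 525/598 nm.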
An asterisk follows results filed as active; ? = inconclusive; · = no result given; [ ] = dose if it differs, or a comment. Unless noted, calls follow the shape of the dose curve; as a rule, active = well fitted curve in the direction sought with a large enough effect; inconclusive = small, poorly fitted or top-dose-only effect, or another doubt; inactive = no such curve, though single readings can be large; an effect the other way counts as inactive or inconclusive. Potency is read from the fitted curve at half-maximal effect.

SMILES	Sm TGR inh	LmPK inhibitor	RE007 growth inh	NS1 function inh	TbPYK inhibitor	FBPA Giardia inh
O=C(O)C1C2C=CC(O2)C1C(=O)NCc1ccc(Cl)cc1 (stereo not drawn)	4.9%	-1.9%	35.5µM*	-7.2%	-4.4%	2.9%
COc1ccc(Cl)cc1-c1n[nH]c(=S)n1C1CCCCC1	-0.3%	7.08µM*	11.2%	2.4%	?	8.8%
CC1=CC(c2ccccc2)n2nc(NC(=O)CCCC(=O)O)nc2N1 (stereo not drawn)	20µM*	-1.0%	9.8%	-0.1%	3.4%	-8.5%
CCCc1nc2ccccc2c(=O)n1/N=C/c1c(C)[nH]n(-c2ccc(C)cc2)c1=O	-10.4%	?	15.8µM*	-65.2%	-6.4%	?
COc1ccc(S(=O)(=O)N2CCCCCC2)cc1NC(=O)CC1OC(=O)c2ccccc21 (stereo not drawn)	39.8µM*	·	-20.1%	·	-14.1%	·
Cc1ccc2c(c1)C1C=CCC1C(C(=O)O)N2 (stereo not drawn)	0.708µM*	-7.7%	·	8.1%	·	-27.8%
CCOC(=O)N1CCN(C(=O)CS(=O)Cc2nc(-c3cccc(C)c3)oc2C)CC1 (stereo not drawn)	?	12.3%	6.9%	2.5%	2.9%	2.3%
O=C(Nc1ccc(OC(F)(F)F)cc1)C1CCN(S(=O)(=O)c2ccc3[nH]c(=O)ccc3c2)CC1	-2.9%	·	·	·	-0.7%	·
CCOC(=O)C1CCN(C(=O)c2ccc(NC(=O)c3nsc4ccccc34)cc2)CC1	-2.3%	·	·	·	-4.7%	·
COCc1cc(O)c(O)c(O)c1-c1c(COC)cc(O)c(O)c1O	·	·	·	·	·	3.97µM*
CCCn1ccc2c(OCC(=O)Nc3ccc(F)cc3F)cccc2c1=O	6.6%	·	·	·	-8.3%	·
CCC(C)(C)n1nnnc1C(c1ccc(N(C)C)cc1)N1CCN(C2CCCCC2)CC1 (stereo not drawn)	22.4µM*	1.4%	-0.8%	?	-18.7%	-3.2%
CCCCNC(=O)CS(=O)Cc1nc(-c2cccc(C)c2)oc1C (stereo not drawn)	?	-0.3%	-5.3%	-0.4%	-2.8%	6.4%
COc1ccccc1N1CCN(C(=O)c2cn(C)c3ccc(S(=O)(=O)N(C)C4CCCCC4)cc3c2=O)CC1	3.8%	·	·	·	2.2%	·
O=C(CCc1ccccc1)NCC1OCCc2ccccc21 (stereo not drawn)	-20.4%	3.4%	0.7%	-5.0%	-15.4%	0.9%
Cc1ccc(CNC(=S)Nc2ccc(C)c([N+](=O)[O-])c2)cc1	-2.6%	3.6%	3.8%	25.8%	3.8%	-0.4%
O=c1oc(CCO)cc2ccccc12	·	·	-2.8%	·	-5.3%	·
Oc1c(Cl)cc(Cl)c2cccnc12	15.8µM*	2.9%[11.5 µM]	?	·	-8.3%	?
FC(F)(F)c1ccccc1NC(=S)Nc1cccc2cnccc12	35.5µM*	4.1%	-22.4%	·	4.6%	?
NC(=S)N/N=C/c1ccc(-c2ccc([N+](=O)[O-])cc2)o1	28.2µM*	-17.7%	-11.8%	·	-24.4%	?
O=C(NCc1ccco1)c1ccc(Cn2c(SCc3ccc(F)cc3)nc3cccnc32)cc1	?	·	·	·	-0.3%	·
O=C(Nc1nccs1)c1cc(-c2ccccc2)nc2ccccc12	0.7%	-0.3%	-9.6%	3.7%	-2.7%	-3.3%
Cc1ccc(NC(=O)CN2C(=O)COc3ccc(S(=O)(=O)N4CCOCC4)cc32)c(Cl)c1	37.4%	·	·	·	0.8%	·
C(=C\c1ccccc1)/CSc1nnc(-c2ccccn2)n1Cc1ccco1	35.5µM*	-1.6%	-18.9%	-46.7%	-14.5%	-14.0%
O=C(CCNc1ccccc1)c1ccc2c(c1)OCO2	2.24µM*	-12.8%	31.6µM*	-80.8%	3.4%	5.9%
